Assay results: ChEMBL document CHEMBL1857833, “Screening and optimization of specific chemical series against human African Trypanosomiasis (HAT)”
Several values for one entry are separate records, joined by “and”; a condition that tells them apart may be missing. Equal entries are not always repeated. About 390 (8.9%) of roughly 4,400 compounds showed an effect of 50% or more. Many of the other results were omitted from the sample, so strong results are more common in it than they were.

system: Trypanosoma brucei; experiment: DNDI: Inhibition of Human African Trypanosomiasis, SBRI 427, in vitro at 2 ug.mL-1; format: functional

| SMILES | % inhibition |
| --- | --- |
| COc1ccc(-c2nc(CN3CCC(N4CCCC4)CC3)co2)cc1 | -12% |
| Cc1ccc(/C(=N/O)NCc2cc(F)cc(F)c2)c(Oc2cc(Cl)ccc2Cl)n1 | 76% |
| CC1CC(C)CN(/C(=N\O)c2ccc(Oc3ccc4ccccc4c3)nc2)C1 (centres undefined) | -15% |
| Cc1ccc(-c2nc(CN(c3ccccc3)C(C)C)co2)cc1 | 23% |
| Cc1ccc(Oc2nc(C)ccc2/C(=N/O)NCC2CC2)cc1 | 74% |
| CCCN(Cc1coc(-c2ccccc2Cl)n1)C(C)CC (centres undefined) | -11% |
| CCOc1ccc(Oc2cc(/C(=N/O)NC3CC(C)CC(C)(C)C3)ccn2)cc1 (centres undefined) | 29% |
| Cc1ccc(/C(=N/O)NCC2CCCCC2)c(Oc2ccc3ccccc3c2)n1 | 18% |
| COc1ccc(-c2nc(CN3CCCCC3C)co2)cc1 (centres undefined) | 12% |
| Brc1ccccc1-c1nc(CNCCC2=CCCCC2)co1 | -2% |
| CSc1ccccc1Oc1ncccc1/C(=N/O)N1CCCCC1 | 8% |
| CCN(Cc1coc(-c2ccccc2F)n1)c1ccc(C)cc1 | -32% |
| Cc1ccccc1-c1nc(CNC2CCN(Cc3ccccc3)C2)co1 (centres undefined) | 30% |
| Cc1ccc(Oc2ccc(/C(=N/O)N3CCN(c4ccccc4)CC3)cn2)c(C)c1 | 18% |
| FC(F)(F)c1ccc(-c2nc(CNCc3ccccc3C(F)(F)F)co2)cc1 | 0% |
| COc1ccc(OC)c(NCc2coc(-c3ccccc3C)n2)c1 | 8% |
| CCOc1ccccc1-c1nc(CN2CCN(C(c3ccccc3)c3ccccc3)CC2)co1 | 5% |
| CC(C)(C)COc1ncccc1/C(=N/O)N1CCCCCC1 | 8% |
| COc1cc(-c2nc(CN3CC[C@H]4CCCC[C@@H]4C3)co2)cc(OC)c1OC | -12% |
| CCOc1ccccc1CN/C(=N\O)c1cccnc1Oc1cc(C)cc(C(C)C)c1 | -4% |
| COc1ccc(-c2nc(CNC34C[C@H]5C[C@@H](C3)C[C@@H](C4)C5)co2)cc1 | 3% |
| Cc1ccc(-c2nc(CNc3ccccc3C)co2)cc1 | -4% |
| COc1ccc(Oc2ncccc2/C(=N/O)NCC(C)C)cc1 | -7% |
| COc1cccc(CN/C(=N\O)c2ccnc(Oc3cc(Cl)ccc3Cl)c2)c1 | 11% |
| CSc1ccc(Oc2cc(/C(N)=N/O)ccn2)cc1 | 21% |
| COc1ccc(CN/C(=N\O)c2ccc(Oc3cccc(F)c3)nc2)cc1 | -3% |

| SMILES | % inhibition |
| --- | --- |
| O/N=C(\NCc1ccncc1)c1cccnc1OCc1ccccc1F | -12% |
| CCOc1ccc(Oc2nc(C)ccc2/C(=N/O)NCc2ccco2)cc1 | 6% |
| Cc1cc(Oc2ccc(/C(=N/O)NCc3ccccc3)cn2)cc(C(C)C)c1 | 14% |
| COc1ccccc1Oc1ncccc1/C(=N/O)NCC1CC1 | 96% |
| Cc1ccc(/C(N)=N/O)c(Oc2cccc(C(C)C)c2)n1 | 57% |
| COc1cccc(-c2nc(CNc3ccc(C(C)=O)cc3)co2)c1 | 18% |
| Fc1cccc(-c2nc(CNc3cc[nH]n3)co2)c1 | 45% |
| Cc1cccc(N2CCN(Cc3coc(-c4ccc(O)cc4)n3)CC2)c1C | 3% |
| CC1C=CC(C)N1/C(=N\O)c1cccnc1Oc1ccc(Cl)cc1 (centres undefined) | -7% |
| COc1cccc(Oc2ccc(/C(=N/O)N3CCSC3)cn2)c1 | 6% |
| Cc1ccc(-c2nc(Cn3nc(N)cc3C)co2)cc1 | 99% |
| CCc1ccc(Oc2ncccc2/C(=N/O)NCCN(C)C)cc1 | 5% |
| CCOc1ccccc1CN/C(=N\O)c1ccnc(Oc2ccc(F)c(F)c2)c1 | 13% |
| Cc1ccc(Oc2nc(C)ccc2/C(=N/O)NC2CCCC2)cc1 | 97% |
| COc1ccc(Oc2nc(C)ccc2/C(=N/O)NCCN2CCCC2)cc1 | -2% |
| CCOc1ccccc1Oc1ncccc1/C(=N/O)N1CCC=N1 | 13% |
| COc1ccc(CN/C(=N\O)c2ccnc(Oc3cccc(C(C)C)c3)c2)cc1 | -1% |
| CC(C)(C)CN/C(=N\O)c1cccnc1Oc1ccc(Cl)cc1 | 99% |
| Cc1ccc(/C(=N/O)N2c3ccccc3CCC2C)c(Oc2ccc3oc4ccccc4c3c2)n1 (centres undefined) | -9% |
| Cc1cc(C)cc(Oc2ccc(/C(=N/O)N(C)C3CCCCC3)cn2)c1 | -8% |
| CC1CCCCN1CCCNCc1coc(-c2ccccc2Br)n1 (centres undefined) | 20% |
| CC1CCCN1/C(=N\O)c1ccc(Oc2ccc3ccccc3c2)nc1 (centres undefined) | 99% |
| Cc1cc(C)cc(CN/C(=N\O)c2cccnc2Oc2ccc(C)c3c2CCC3)c1 | 69% |
| O/N=C(\NCc1c(F)cccc1F)c1cccnc1Oc1c(F)cccc1F | 95% |
| Cc1ccc(/C(=N/O)NC2CCC2)c(Oc2ccc(Cl)cc2)n1 | -9% |
| CCOc1ccccc1-c1nc(CNC(C)c2cccc3ccccc23)co1 (centres undefined) | 5% and 9% |

| SMILES | % inhibition |
| --- | --- |
| CCN(CC)c1cccc(Oc2ncccc2/C(=N/O)NC2CC(C)CC(C)(C)C2)c1 (centres undefined) | -6% |
| COc1ccc(Oc2nc(C)ccc2/C(=N/O)N(C)c2ccccc2)cc1 | -6% |
| COc1ccc(-c2nc(CN3CCN(c4ccc(C(C)=O)cc4)CC3)co2)cc1 | 4% |
| CC(C)Oc1ccccc1Oc1ncccc1/C(=N/O)NCC1CCCO1 (centres undefined) | -11% |
| COCCN/C(=N\O)c1ccnc(Oc2ccc(Cl)cc2)c1 | 55% |
| CCC(CC)N/C(=N\O)c1cccnc1OCc1ccccc1 | 94% |
| CN(/C(=N\O)c1cccnc1OCc1cccc(F)c1)c1ccccc1 | 98% |
| COc1cc(-c2nc(CNC[C@@H]3CC[C@H]4C[C@@H]3C4(C)C)co2)cc(OC)c1OC | 11% |
| CN(CCC#N)Cc1coc(-c2cccc3ccccc23)n1 | 7% |
| CCn1nccc1NCc1coc(-c2ccc(F)cc2)n1 | -5% |
| CC1CCCC(NCc2coc(-c3cccc(F)c3)n2)C1C (centres undefined) | 10% |
| CCOc1ccccc1CN/C(=N\O)c1ccnc(Oc2ccc(Cl)cc2)c1 | 7% |
| COCCN(Cc1coc(-c2ccccc2Cl)n1)C(C)C | -24% |
| COc1ccccc1CN/C(=N\O)c1cccnc1Oc1cccc2ccccc12 | 0% |
| COc1ccc(CN/C(=N\O)c2ccc(C)nc2Oc2ccc(C)cc2OC)cc1 | 24% |
| Cc1ccc(Oc2nc(C)ccc2/C(=N/O)NCc2c(F)cccc2F)cc1 | 13% |
| CCC(CC)N/C(=N\O)c1ccc(C)nc1Oc1cc(C)cc(C(C)C)c1 | 15% |
| O/N=C(/c1cccnc1Oc1ccc(-n2cncn2)cc1)N1CCCc2ccccc21 | 10% |
| COc1ccc(-c2nc(CNC(C)c3ccccc3)co2)cc1 (centres undefined) | 3% |
| Oc1ccc(-c2nc(CNCc3ccccc3C(F)(F)F)co2)cc1 | 18% |
| Clc1ccc(-c2nc(CNCCCN3CCOCC3)co2)c(Cl)c1 | 23% |
| CC(C)COc1ncccc1/C(=N/O)N1CCC2CCCCC2C1 (centres undefined) | -17% |
| CCOc1ccccc1-c1nc(CNc2ccccc2)co1 | 6% |
| O/N=C(\NCc1ccncc1)c1ccnc(Oc2ccc(F)c(F)c2)c1 | 8% |
| Cc1ccc(/C(=N/O)N2CCCC2C)c(Oc2cccc(C(C)C)c2)n1 (centres undefined) | 0% |
| Cc1cc(Oc2ccc(/C(=N/O)NC3CCc4ccccc43)cn2)cc(C(C)C)c1 (centres undefined) | 35% |

| SMILES | % inhibition |
| --- | --- |
| Cc1cc(C)cc(Oc2ccc(/C(=N/O)NC3CC(C)CC(C)(C)C3)cn2)c1 (centres undefined) | 14% |
| COCCN/C(=N\O)c1ccc(C)nc1Oc1ccc(SC)c(C)c1 | 98% |
| C[C@H]1C(NCc2coc(-c3cccc4ccccc34)n2)C[C@@H]2C[C@H]1C2(C)C (some centres undefined) | 85% |
| Cc1cc(C)cc(Oc2ccc(/C(=N/O)NCC3CC3)cn2)c1 | 99% |
| O/N=C(\NCC1CCCO1)c1ccc(Oc2ccc(Cl)cc2)nc1 (centres undefined) | 47% |
| COc1cccc(-c2nc(Cn3ccnc3C)co2)c1 | 31% |
| O/N=C(\NCc1cc(F)ccc1F)c1ccc(Oc2ccc3ccccc3c2)nc1 | 31% |
| Brc1ccccc1-c1nc(CNCCCn2ccnc2)co1 | 2% |
| Cc1ccc(/C(=N/O)NCC(C)(C)C)c(Oc2cccc(F)c2)n1 | 99% |
| Cc1ccc(/C(=N/O)n2ccnc2)c(OCc2ccccn2)n1 | 16% |
| Fc1ccc(-c2nc(CN3CCN(c4cccc(Cl)c4)CC3)co2)cc1 | -16% |
| CSc1ccc(Oc2nc(C)ccc2/C(=N/O)NCC(C)(C)C)cc1 | -6% |
| O/N=C(/c1cccnc1OCc1cccc(F)c1)N1CCCc2ccccc21 | -2% |
| CCOc1ccccc1-c1nc(CNCc2ccc(C(F)(F)F)cc2)co1 | 6% |
| COc1cc(C)ccc1Oc1nc(C)ccc1/C(=N/O)NCc1c(F)cccc1F | 95% |
| COc1cc(C)ccc1Oc1nc(C)ccc1/C(=N/O)N1CCCC1 | 13% |
| CC(C)N/C(=N\O)c1cccnc1OCC(C)(C)C | 100% |
| CCOc1ccccc1-c1nc(CNC(C)C2CCCCC2)co1 (centres undefined) | 98% |
| CCN(CC)CCNCc1coc(-c2ccc(F)cc2)n1 | -17% |
| COc1ccc(CN/C(=N\O)c2ccc(Oc3cccc4c3CCCC4)nc2)cc1 | 32% |
| Brc1ccc(-c2nc(CNC34C[C@H]5C[C@@H](C3)C[C@@H](C4)C5)co2)cc1 | 62% |
| CCOC(=O)C1CCCCN1Cc1coc(-c2ccc(O)cc2)n1 (centres undefined) | -1% |
| CC1CCCC(C)N1/C(=N\O)c1ccnc(Oc2ccc(F)c(Cl)c2)c1 (centres undefined) | 9% |
| Clc1ccc(-c2nc(CNC3CCN(Cc4ccccc4)CC3)co2)c(Cl)c1 | 74% |
| Cc1ccc(-c2nc(CN3CCN(C(=O)C4CCCO4)CC3)co2)cc1 (centres undefined) | 21% |
| FC(F)(F)c1cccc(N2CCN(Cc3coc(-c4cccc5ccccc45)n3)CC2)c1 | 6% |
